Experimental data from PubChem BioAssay (NCATS).
Results filed as inconclusive are left out. A number with no mark means an inactive call. Active and inactive are the calls of the source. Calls follow the shape of the dose curve; as a rule, active = well fitted cell-killing curve with a large enough effect; inconclusive = small, poorly fitted or top-dose-only effect, or effect the other way; inactive = no such curve, though single readings can be large or run the other way.

assay: Quantitative High-Throughput drug screen in 47 multiple myeloma cell lines against the NCATS MIPE library collection: LP1_DSMZ cell viability assay (AID 1918982); conditions: LP1 myeloma viability, CellTiter-Glo ATP luminescence, 48 h; series mostly up to 45.8 µM; viability (% of control): at the top concentration
In short: (§1)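 Inhibition of viability over 48 h was scored by ATP content (CellTiter-Glo) in 500-cell wells. Zero and full viability were defined by media-only and DMSO-only wells.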
Also: nearly all actives have a fitted effect of over 35% in size.
Potency is read from the fitted curve at half-maximal effect.

Row | SMILES | viability (% of control) | Potency
1 | CN1CCN2c3ncccc3Cc3ccccc3C2C1 (stereo unspecified) | 103% | –
2 | CS(=O)(=O)c1ccc(C2=C(c3ccccc3)C(=O)OC2)cc1 | 109% | –
3 | CC=C1C2C=C(C)CC1(N)c1ccc(=O)[nH]c1C2 (stereo unspecified) | 89.6% | –
4 | COc1ccc(-c2cc(=O)c3c(O)cc(O[C@@H]4O[C@H](CO[C@@H]5O[C@@H](C)[C@H](O)[C@@H](O)[C@@H]5O)[C@@H](O)[C@H](O)[C@@H]4O)cc3o2)cc1O | 106% | –
5 | COc1c(C)c2c(c(O)c1CC=C(C)CCC(=O)OCCN1CCOCC1)C(=O)OC2 | – | 6.62 µM (active)
6 | CN1C(=O)C[C@H](C(=O)N[C@@H](Cc2cnc[nH]2)C(=O)N2CCC[C@@H]2C(N)=O)NC1=O | 75.4% | –
7 | CON(C)C(=O)N1N=C(c2cc(F)ccc2F)S[C@]1(CCCN)c1ccccc1 | 22.5% | –
8 | CC(=O)N1CCN(c2ccc(OCc3nn(C)c(C)c3-c3cccc4c(CCCOc5cc(C)c(Cl)c(C)c5)c(C(=O)O)n(Cc5cccnc5)c34)cc2)CC1 | 76.5% | –
9 | CCOC(=O)[C@H](CCc1ccccc1)N[C@@H](C)C(=O)N1CCCC1C(=O)O (stereo partly specified) | 102% | –
10 | CCCCc1ccc(NS(=O)(=O)c2ccc(C)c(C(=O)N3CCN(c4cccc(C)c4C)CC3)c2)cc1 | – | 23.5 µM (active)
11 | O=c1[nH]c(=O)n([C@H]2C[C@@H](O)[C@@H](CO)O2)cc1I | 91.9% | –
12 | CC1CNc2c(cccc2S(=O)(=O)N[C@@H](CCCN=C(N)N)C(=O)N2CC[C@@H](C)C[C@@H]2C(=O)O)C1 (stereo partly specified) | 108% | –
13 | C[C@@H]1C[C@H]2[C@@H]3CCC4=CC(=O)C=C[C@]4(C)[C@@]3(F)[C@@H](O)C[C@]2(C)[C@@]1(O)C(=O)CO | – | 0.0083 µM (active)
14 | Nc1ccn([C@@H]2O[C@H](CO)[C@@H](O)[C@H]2O)c(=O)n1 | 118% | –
15 | CN1CCN(c2ncc(-c3cc(Cl)cc(Cl)c3Cl)c(N)n2)CC1 | 88.7% | –
16 | O=C1C(CCC(O)c2ccc(F)cc2)C(c2ccc(O)cc2)N1c1ccc(F)cc1 (stereo unspecified) | 84% | –
17 | COC(=O)[C@H](c1ccccc1Cl)N1CCc2sccc2C1 | 85.3% | –
18 | C=C1c2cccc(O)c2C(O)=C2C(=O)[C@@]3(O)C(O)=C(C(N)=O)C(=O)[C@@H](N(C)C)[C@@H]3[C@@H](O)[C@H]12 | – | 23.5 µM (active)
19 | CC1=C(C(=O)Nc2cc3cn[nH]c3cc2F)C(c2ccc(C(F)(F)F)cc2)CC(=O)N1 (stereo unspecified) | 102% | –
20 | OC[C@H]1O[C@@H](Oc2ccc(O)cc2)[C@H](O)[C@@H](O)[C@H]1O | 131% | –
21 | C[C@@H](O)[C@H]1C(=O)N2C(C(=O)OCOC(=O)C(C)(C)C)=C(SC3CN(C4=NCCS4)C3)[C@H](C)[C@H]12 | 108% | –
22 | O=C(O)c1ccc(O)c2ncc(N3CCOCC3)cc12 | – | 20.9 µM (active)

assay: Quantitative High-Throughput drug screen in 47 multiple myeloma cell lines against the NCATS MIPE library collection: KMS28PE_JCRB cell viability assay (AID 1918983); conditions: KMS28PE multiple myeloma viability, CellTiter-Glo ATP, 48 h; series mostly up to 45.8 µM; viability, % of DMSO control: at the top concentration
In short: as §1

Row | SMILES | viability, % of DMSO control | Potency
23 | CN1CCN2c3ncccc3Cc3ccccc3C2C1 (stereo unspecified) | 102% | –
24 | COc1cc2ncnc(Nc3cc(Br)c(O)c(Br)c3)c2cc1OC | – | 1.48 µM (active)
25 | CS(=O)(=O)c1ccc(C2=C(c3ccccc3)C(=O)OC2)cc1 | 123% | –
26 | CC=C1C2C=C(C)CC1(N)c1ccc(=O)[nH]c1C2 (stereo unspecified) | 116% | –
27 | COc1ccc(-c2cc(=O)c3c(O)cc(O[C@@H]4O[C@H](CO[C@@H]5O[C@@H](C)[C@H](O)[C@@H](O)[C@@H]5O)[C@@H](O)[C@H](O)[C@@H]4O)cc3o2)cc1O | 162% | –
28 | Cc1nc2c([nH]1)CCN(C(=O)c1ccc(NC(=O)c3ccccc3-c3ccccc3)cc1)c1ccccc1-2 | 100% | –
29 | COc1c(C)c2c(c(O)c1CC=C(C)CCC(=O)OCCN1CCOCC1)C(=O)OC2 | – | 4.69 µM (active)
30 | CN1C(=O)C[C@H](C(=O)N[C@@H](Cc2cnc[nH]2)C(=O)N2CCC[C@@H]2C(N)=O)NC1=O | 113% | –
31 | O=C(CC12CC3CC(CC(C3)C1)C2)Nc1cccc2nc(NCCNCCO)ccc12 | – | 16.6 µM (active)
32 | CON(C)C(=O)N1N=C(c2cc(F)ccc2F)S[C@]1(CCCN)c1ccccc1 | 55.4% | –
33 | CC(=O)N1CCN(c2ccc(OCc3nn(C)c(C)c3-c3cccc4c(CCCOc5cc(C)c(Cl)c(C)c5)c(C(=O)O)n(Cc5cccnc5)c34)cc2)CC1 | – | 20.9 µM (active)
34 | CCOC(=O)[C@H](CCc1ccccc1)N[C@@H](C)C(=O)N1CCCC1C(=O)O (stereo partly specified) | 123% | –
35 | CCCCc1ccc(NS(=O)(=O)c2ccc(C)c(C(=O)N3CCN(c4cccc(C)c4C)CC3)c2)cc1 | – | 23.5 µM (active)
36 | O=c1[nH]c(=O)n([C@H]2C[C@@H](O)[C@@H](CO)O2)cc1I | 128% | –
37 | Cc1ccc2c(c1)c1c(n2CCc2ccc(C)nc2)CCN(C)C1 | 102% | –
38 | CCC(=C(CC)c1ccc(O)cc1)c1ccc(O)cc1 | – | 18.7 µM (active)
39 | O=C(c1ccc(F)c(F)c1Nc1ccc(I)cc1F)N1CC(O)([C@H]2CCCCN2)C1 | – | 18.7 µM (active)
40 | CCc1cc(-c2n[nH]c(C)c2-c2ccc3c(c2)OCCO3)c(O)cc1O | – | 4.18 µM (active)
41 | NCc1c[nH]c(=S)n1[C@H]1CCc2c(F)cc(F)cc2C1 | – | 14.8 µM (active)
42 | C[C@@H]1C[C@H]2[C@@H]3CCC4=CC(=O)C=C[C@]4(C)[C@@]3(F)[C@@H](O)C[C@]2(C)[C@@]1(O)C(=O)CO | 126% | –
43 | CNC(=O)[C@H](Cc1ccccc1)NC(=O)[C@H](CC(C)C)[C@H](CSc1cccs1)C(=O)NO | – | 6.62 µM (active)
44 | Nc1ccn([C@@H]2O[C@H](CO)[C@@H](O)[C@H]2O)c(=O)n1 | 120% | –
45 | COc1ccc(-c2ccc3ncc4c(c3c2)n(-c2ccc(N3CCNCC3)c(C(F)(F)F)c2)c(=O)n4C)cn1 | – | 0.0066 µM (active)
46 | O=C1C(CCC(O)c2ccc(F)cc2)C(c2ccc(O)cc2)N1c1ccc(F)cc1 (stereo unspecified) | 114% | –
47 | COC(=O)[C@H](c1ccccc1Cl)N1CCc2sccc2C1 | 104% | –
48 | CC1=C(C(=O)Nc2cc3cn[nH]c3cc2F)C(c2ccc(C(F)(F)F)cc2)CC(=O)N1 (stereo unspecified) | 176% | –
49 | OC[C@H]1O[C@@H](Oc2ccc(O)cc2)[C@H](O)[C@@H](O)[C@H]1O | 128% | –
50 | C[C@@H](O)[C@H]1C(=O)N2C(C(=O)OCOC(=O)C(C)(C)C)=C(SC3CN(C4=NCCS4)C3)[C@H](C)[C@H]12 | 134% | –
51 | O=C(O)c1ccc(O)c2ncc(N3CCOCC3)cc12 | 145% | –
